SARS PLpro yeast: SARS-CoV PLP inhibition in yeast | Potency, µM (highest dose often 32.9 µM), hits mostly activators | 0.19% of 330,000 active | S. cerevisiae expressing SARS-CoV PLpro, growth rescue; calls by dose curve; further: nearly all actives have a fitted effect of over 55% in size
Pf growth 48h: inhibits P. falciparum growth in the first generation, 48 h; Potency, µM (highest dose often 28.7 µM), most hits filed as inhibitors; 5.9% of 310,000 active; P. falciparum luciferase growth in erythrocytes, 48 h
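Luciferase-expressing P. falciparum in infected erythrocytes (2% hematocrit, 0.1% parasitemia final) in RPMI 1640/0.5% Albumax were exposed to compound for 48 hours at 37 C, 5% CO2; growth read as luminescence.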
Pf growth 96h: P. falciparum growth inhibition at 96 hour, primary screen for plastid delayed-death inhibitors. P. falciparum luciferase reporter growth, 96 h. Potency, µM (doses to about 28.7 µM), actives largely listed as inhibitors. 6.9% of 320,000 active
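Readout is luminescence from an integrated firefly luciferase in P. falciparum. Red cells, 2% hematocrit and 0.05% parasitemia final, were cultured with compound through two parasite generations (96 hours) at 37 C, 5% CO2.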
AmpC inh no detg: AmpC beta-lactamase inhibition without detergent | 0.52% of 330,000 active | AmpC nitrocefin hydrolysis, absorbance 480 nm, 0.0001% Triton | Potency, µM (titrated, usually from 57.1 µM), most hits filed as inhibitors | P00811 | AID 485341; further: nearly all actives have a fitted effect of over 20% in size
Target sequence (P00811 whole entry, looked up): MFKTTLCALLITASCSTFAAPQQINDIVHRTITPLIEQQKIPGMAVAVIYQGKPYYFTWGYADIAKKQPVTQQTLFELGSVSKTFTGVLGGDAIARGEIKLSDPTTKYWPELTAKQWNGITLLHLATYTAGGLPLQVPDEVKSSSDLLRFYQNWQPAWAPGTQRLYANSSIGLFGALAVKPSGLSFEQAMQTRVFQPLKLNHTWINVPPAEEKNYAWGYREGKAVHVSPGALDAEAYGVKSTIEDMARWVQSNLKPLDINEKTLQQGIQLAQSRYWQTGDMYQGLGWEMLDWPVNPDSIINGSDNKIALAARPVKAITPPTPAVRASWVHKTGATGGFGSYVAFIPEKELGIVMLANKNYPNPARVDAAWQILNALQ
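20 mM phosphate pH 7.0 + 0.01% (detergent screen) or 0.0001% Triton X-100; 5.3 nM AmpC reagent; cpd preinc 15 min RT; nitrocefin (800 uM stock) to start; A480 q20 s × 4 min; Activity was normalised to no-enzyme and no-compound control wells.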
AmpC detergent: AmpC beta-lactamase inhibition with detergent present; AID 485294; Potency, µM (top dose mostly 114 µM), actives largely listed as inhibitors; 0.041% of 370,000 active; AmpC hydrolysis of nitrocefin, absorbance 480 nm, 0.01% Triton; P00811; further: nearly all actives have a fitted effect of over 25% in size
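20 mM phosphate pH 7.0 + 0.01% (detergent screen) or 0.0001% Triton X-100; 5.3 nM AmpC reagent; cpd preinc 15 min RT; nitrocefin (800 uM stock) to start; A480 q20 s × 4 min; Activity was normalised to no-enzyme and no-compound control wells.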
Sm TGR inh: S. mansoni TGR enzyme inhibition | purified TGR, DTNB reduction, TNB absorbance 405 nm | Q962Y6 | 3% of 360,000 active | Potency, µM (doses to about 114 µM), most hits filed as inhibitors | AID 485364; further: nearly all actives have a fitted effect of over 60% in size
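TGR 20 nM + NADPH 100 uM (dispensed conc.), cpd preinc 15 min RT; start with NADPH (500 uM addition) then DTNB (15 mM addition). Kinetic TNB absorbance, 405 nm filter. Four-parameter Hill fit across titration.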
Large screens that a line does not name were inactive. The list is not random: actives were taken first. Their share in the collection is about 12%. Unless noted, the call rests on the fitted dose curve; in most records, active means well fitted curve in the direction sought with a large enough effect; inconclusive means small, poorly fitted or top-dose-only effect, or another doubt; inactive means no such curve, though single readings can be large; an effect the other way counts as inactive or inconclusive.

Cc1cccc(C2c3[nH]c4ccccc4c3CCN2C(=O)c2cc(CC(C)C)nc(C)n2)n1 (centres undefined)	Pf growth 48h 12µM, Pf growth 96h inconclusive
CCOc1cc(C(=O)Nc2ccc(-c3nc4cc(Cl)ccc4o3)cc2)cc(OCC)c1OCC	none (no result: SARS PLpro yeast, Pf growth 48h, Pf growth 96h, AmpC inh no detg)
CCOC(=O)Cn1c(=O)n(-c2cccc(Cl)c2)c2nc(-c3ccccc3Cl)nc(C(N)=O)c21	none (no result: SARS PLpro yeast, Pf growth 48h, Pf growth 96h, AmpC inh no detg)
Cc1nc(Oc2ccc(S(=O)(=O)N3CCOCC3)cc2Cl)c2c3c(sc2n1)CCCC3	Pf growth 48h inconclusive, Pf growth 96h 13µM, AmpC detergent inconclusive
COc1ccc(Br)cc1CNc1ccc2[nH]c(=O)[nH]c2c1	Pf growth 96h inconclusive, Sm TGR inh inconclusive
Nc1nonc1C(=O)NCCNS(=O)(=O)c1ccc(F)cc1	Pf growth 96h 2.9µM
CCS(=O)(=O)c1nc(S(=O)(=O)c2ccc(C)cc2)c(NCCCOC)s1	none (no result: SARS PLpro yeast, Pf growth 48h, Pf growth 96h, AmpC inh no detg)
COc1cc(OC)cc(C(=O)N[C@H](C(=O)OCC(=O)c2ccc3c(c2)NC(=O)CO3)C(C)C)c1	none
O=C1CSC(=S)N1/N=C/c1ccc(Cl)c([N+](=O)[O-])c1	Pf growth 48h inconclusive, Pf growth 96h inconclusive, AmpC inh no detg 12.6µM, Sm TGR inh 22.4µM
CCOC(=O)C(=NC(C)(C)C)NNc1cc(Cl)ccc1Cl	Pf growth 48h inconclusive, Pf growth 96h 9.28µM
CCC(C)Nc1nc(CN2CCOCC2)nc2sc3c(c12)CCC3 (centres undefined)	Pf growth 96h 9.3µM (no result: Pf growth 48h)
CCN(c1ccccc1)S(=O)(=O)c1ccc(Cl)c(NC(=O)COC(=O)c2ccc(O)cc2)c1	Pf growth 48h inconclusive, Pf growth 96h 12µM
Cc1cc(Cl)c(S(=O)(=O)Nc2cccc(O)c2)cc1OCC(N)=O	AmpC detergent inconclusive
COc1ccc(-c2c(-c3cc(OC)cc(OC)c3)n(C)c3ccc(-c4ccc5cc[nH]c5c4)cc23)cc1	none (no result: Pf growth 48h, Pf growth 96h, AmpC detergent, Sm TGR inh)
COCCCn1c(=N)c(C(=O)NC2CCCCC2)cc2c(=O)n3ccccc3nc21	AmpC detergent inconclusive
COc1ccc(-n2cccc2/C=C/[N+](=O)[O-])cc1	Pf growth 48h inconclusive, Pf growth 96h 3.3µM, Sm TGR inh 25µM
COc1ccc2nc(S(=O)Cc3ncc(C)c(OC)c3C)[nH]c2c1 (centres undefined)	Pf growth 48h 11.7µM, Pf growth 96h 3.29µM
O=C(CN1CCCCCC1)N1c2ccccc2Sc2ccccc21	Pf growth 48h inconclusive, Pf growth 96h inconclusive, Sm TGR inh inconclusive
COc1ccc(Cl)cc1NC(=O)c1noc(C)c1[N+](=O)[O-]	SARS PLpro yeast inconclusive
Oc1ccc(Br)cc1-c1nc2cnccn2c1NC1CCCCC1	Pf growth 48h 3.3µM (no result: Pf growth 96h)
CCN(CC)c1ccc(NC(=O)CCc2c(C)nc3ncnn3c2C)c(C)c1	none (no result: SARS PLpro yeast, Pf growth 48h, Pf growth 96h, AmpC inh no detg)
O=C1CSC(=S)N1/N=C/c1cc(Br)c(O)c(Br)c1	Pf growth 96h inconclusive, AmpC inh no detg inconclusive, AmpC detergent inconclusive, Sm TGR inh 20µM
Cc1ccccc1N(Cc1cc(=O)[nH]c2ccccc12)C(=O)CCl	Pf growth 48h 4.7µM, Pf growth 96h 1.9µM, Sm TGR inh 14µM
Clc1ccc(Oc2ccccc2)c2ncccc12	none
COc1ccccc1CNC(=O)CSc1cc(C)[nH]c(=O)n1	none (no result: SARS PLpro yeast, Pf growth 48h, Pf growth 96h, AmpC inh no detg)
